This passage reports z-score results from PubChem BioAssay.

Active and inactive are the calls of the source.
Note: test concentration not given here.

A short description of the first experiment: JC-1 mitochondrial signal, unstimulated adipocytes – cell-based, JC-1 fluorescence, 3T3-L1 adipocytes, 24 h, 100 nL compound, profiling panel (AID 1168). To be noted: JC-1 mitochondrial fluorescence, higher = more signal, called active from +8 up or from −8 down.
On to `Cn1cccc1C(O)C1C=CC2C(=O)N(c3ccccc3)C(=O)C2N1Nc1ccccc1` (configuration not stated), for which the z-score is -0.96 (inactive).

Take `CCOC(=O)C=Cc1cccc(C)c1O`: the z-score is -0.0308 (inactive).

As for `COC(=O)C1=CC(CCCO)=CC(c2cccs2)N(Cc2cccc(OC(F)(F)F)c2)C=C1C(=O)OC` (configuration not stated), the z-score is 0.000649 (inactive).

Turning to `[N-]=[N+]=Nc1ccccc1[C@@H]1OC(c2ccc(OCCCO)cc2)=N[C@]1(Cc1ccccc1)C(=O)N1CCCCC1`, the z-score was 1.87 (inactive).

For `C=CCNC(=O)[C@@H]1[C@H]2C(=O)O[C@H](c3ccccc3)[C@H](c3ccccc3)N2[C@H](c2ccc(O)cc2)[C@@]12C(=O)N(C(=O)OCCOC)c1ccc(C#CC3=CCCCC3)cc12`, the z-score was 0.889 (inactive).

In the case of `CCOC(=O)C[C@H]1[C@H](OC(=O)c2cc3ccccc3oc2=O)[C@@H](NC(=O)CC(C)C)c2cc(OCCCO)ccc2N1C(=O)c1ccc2ccccc2n1`, the z-score was -0.415 (inactive).

On to `NCCCCCNC(=O)[C@@H]1C[C@@H]2C(=O)N[C@@H](CCCCN)C(=O)N2[C@@H]1c1ccc(O)cc1`, for which the z-score was 1.56 (inactive).

In the case of `CC(C)C(CO)N1C(=O)[C@@H]2C3C(=O)OCCC/C=C\[C@H]3OC23C=CCN(Cn2nnc4ccccc42)C(=O)[C@@H]13` (some centres not stated), the z-score is -0.529 (inactive).

Regarding `[N-]=[N+]=NCc1ccccc1C[C@@]1(C(N)=O)N=C(c2ccc(OCCCO)cc2)O[C@@H]1c1ccccc1`, the z-score is -0.262 (inactive).

Regarding `CCOC(=O)C[C@H]1[C@H](OC(=O)c2ccc(C(=O)c3ccccc3)cc2)[C@@H](NC(=O)CC(C)C)c2cc(OCCCO)ccc2N1C(=O)c1ccccc1`, the z-score is 0.275 (inactive).

For `CC(C)[Si](C#C[Si](C(C)C)(C(C)C)C(C)C)(O[C@H](c1ccccc1)c1cn(Cc2ccccc2)nn1)C(C)C`, the z-score is -0.703 (inactive).

Consider `COC(=O)C/C=C/C[C@]1(O)C(=O)N(C)c2ccccc21`, for which the z-score is -0.694 (inactive).

Consider `CN1C(=O)C2C=CC(C(O)c3cccn3C)N(Nc3ccc([N+](=O)[O-])cc3[N+](=O)[O-])C2C1=O` (configuration not stated), for which the z-score is -1.16 (inactive).

As for `C=CCN1Cc2ccccc2[C@@H]2OC(c3ccc(OCCCO)cc3)=N[C@]2(CC=C)C1=O`, the z-score was 0.0517 (inactive).

As to `CCCC=C(CCC)[C@@H](NP(=O)(c1ccccc1)c1ccccc1)c1ccc(-c2ccccc2)cc1`, the z-score is 0.74 (inactive).

As for `C=C(COC)C(=O)CC[C@@H](OC(C)=O)c1cccc(OCCO)c1`, the z-score is -0.196 (inactive).

As for `CCOC(=O)C1=CC[C@@H](c2ccccc2F)N(S(=O)(=O)c2ccc(C)cc2)[C@H]1c1ccccc1`, the z-score is -1.35 (inactive).

Consider `O=C1O[C@H](c2ccccc2)[C@H](c2ccccc2)N2[C@H]1[C@@H](C(=O)O)[C@]1(C(=O)Nc3ccc(C#CCCO)cc31)[C@H]2c1ccccc1OCCO`, for which the z-score is -0.426 (inactive).

With `COc1cc2c(cc1O)C(C1CC1)N(C)CC2` (configuration not stated), the z-score was 0.883 (inactive).

For `COC(=O)[C@@]1(Cc2ccc(OC)cc2)[C@H]2c3cc(C(=O)N4CCCC4)n(CCO)c3C[C@H]2CN1C(=O)c1ccccc1`, the z-score is -1.55 (inactive).

On to `[N-]=[N+]=Nc1ccccc1C[C@]1(C(=O)N2CCOCC2)COC(c2ccc(OCCCO)cc2)=N1`, for which the z-score is -0.491 (inactive).

In the case of `O=C1C2C=CC(C(O)c3ccco3)N(Nc3ccccc3F)C2C(=O)N1c1ccccc1` (configuration not stated), the z-score is -0.346 (inactive).

Turning to `CCCCCN1CC=CC23O[C@@H]4/C=C\CCCOC(=O)C4[C@H]2C(=O)N(C(C)CO)[C@@H]3C1=O` (some centres not stated), the z-score is 0.0667 (inactive).

On to `COC(=O)c1c(CC[C@@H](CO)NC(=O)N2CCC[C@H]2Cn2cc(C3(O)CCCCC3)nn2)oc(C(C)=O)c1C(=O)OC`, for which the z-score was -0.629 (inactive).

For the molecule `CCCCNC(=O)c1ccc(C#CC(C)(C)C)c(OC(C)=O)c1`, the z-score is -0.103 (inactive).

Regarding `COc1ccccc1CN1C(=O)c2ccccc2[C@](Cc2ccccc2I)(C(=O)O)[C@@H]1c1ccc(CO)cc1`, the z-score is -0.205 (inactive).

A short description of a further experiment: JC-1 mitochondrial signal, unstimulated myeloma cells – cell-based, JC-1 fluorescence, RPMI8226, 24 h, 100 nL compound, profiling panel (AID 1169). To be noted: JC-1 mitochondrial potential fluorescence, higher = more signal.
As to `COC(=O)[C@@]1(Cc2ccc(OC)cc2)[C@H]2c3cc(C(=O)N(C)C)n(Cc4ccc(C)o4)c3C[C@H]2CN1C(=O)c1ccccc1`, the z-score is -0.939.

On to `CCCCCN1CC=CC23O[C@@H]4/C=C\CCC(C)OC(=O)C4[C@H]2C(=O)N(C(CO)C(C)C)[C@@H]3C1=O` (some centres not stated), for which the z-score came to 0.699.

Regarding `CCOC(=O)C[C@H]1[C@H](OC(=O)c2ccccc2-c2ccccc2)[C@@H](NC(=O)c2ccc3ccccc3n2)c2cc(OCCCO)ccc2N1C(=O)Cc1ccc(OC)cc1`, the z-score is -0.209.

In turn, `O=C1OCCC/C=C\[C@H]2OC34C=CCN(c5ccc6ccccc6c5)C(=O)[C@H]3N(CCO)C(=O)[C@@H]4C12` (some centres not stated) came in with a z-score of -0.0898.

In turn, `O=C1N(Cc2ccccc2)c2ccccc2C[C@]12N=C(c1ccc(OCCCO)cc1)O[C@@H]2c1ccccc1` showed a z-score of -1.22.

`O[C@@H](Cc1ccccc1)[C@@H](/C=C/C1CC1)N(CC#Cc1ccccc1)Cc1ccccc1Br` came in with a z-score of -0.44.

In the case of `O=C(C1N=C(c2ccc(OCCCO)cc2)N(c2ccccc2)O1)N1CCCCC1` (configuration not stated), the z-score was -0.779.

Take `CC(C)[Si]1(C(C)C)OCc2cc(-c3ccc(-c4ccc(Cl)c(Cl)c4)o3)nc(-c3ccccc3)c21`: the z-score worked out at 0.194.

As for `COc1ccc([Si](C)(C)[C@@H]2[C@@H](CCO)O[C@]3(C(=O)N(Cc4ccccc4)c4ccc(NC(=O)[C@H](C)O)cc43)[C@H]2C)cc1`, the z-score is -0.972.

Take `COc1cc(NN2C(C(O)c3ccc(N(C)C)cc3)C=CC3C(=O)N(c4ccccc4)C(=O)C32)cc(OC)c1OC` (configuration not stated): the z-score amounted to 0.134.

The molecule `Cn1cccc1C(O)C1C=CC2C(=O)N(c3ccccc3)C(=O)C2N1Nc1ccccc1` (configuration not stated) displayed a z-score of -0.509.

In turn, `CCOC(=O)C=Cc1cccc(C)c1O` gave a z-score of -0.642.

`COC(=O)C1=CC(CCCO)=CC(c2cccs2)N(Cc2cccc(OC(F)(F)F)c2)C=C1C(=O)OC` (configuration not stated) registered a z-score of -0.786.

Molecule `[N-]=[N+]=Nc1ccccc1[C@@H]1OC(c2ccc(OCCCO)cc2)=N[C@]1(Cc1ccccc1)C(=O)N1CCCCC1` yielded a z-score of -1.17.

The molecule `C=CCNC(=O)[C@@H]1[C@H]2C(=O)O[C@H](c3ccccc3)[C@H](c3ccccc3)N2[C@H](c2ccc(O)cc2)[C@@]12C(=O)N(C(=O)OCCOC)c1ccc(C#CC3=CCCCC3)cc12` showed a z-score of -0.825.

Consider `CCOC(=O)C[C@H]1[C@H](OC(=O)c2cc3ccccc3oc2=O)[C@@H](NC(=O)CC(C)C)c2cc(OCCCO)ccc2N1C(=O)c1ccc2ccccc2n1`, for which the z-score was -0.272.

In turn, `NCCCCCNC(=O)[C@@H]1C[C@@H]2C(=O)N[C@@H](CCCCN)C(=O)N2[C@@H]1c1ccc(O)cc1` came in with a z-score of -0.457.

In the case of `CC(C)C(CO)N1C(=O)[C@@H]2C3C(=O)OCCC/C=C\[C@H]3OC23C=CCN(Cn2nnc4ccccc42)C(=O)[C@@H]13` (some centres not stated), the z-score is -0.0779.

Consider `[N-]=[N+]=NCc1ccccc1C[C@@]1(C(N)=O)N=C(c2ccc(OCCCO)cc2)O[C@@H]1c1ccccc1`, for which the z-score was -1.22.

For the molecule `CCOC(=O)C[C@H]1[C@H](OC(=O)c2ccc(C(=O)c3ccccc3)cc2)[C@@H](NC(=O)CC(C)C)c2cc(OCCCO)ccc2N1C(=O)c1ccccc1`, the z-score worked out at 0.52.

`CC(C)[Si](C#C[Si](C(C)C)(C(C)C)C(C)C)(O[C@H](c1ccccc1)c1cn(Cc2ccccc2)nn1)C(C)C` had a z-score of 0.294.

Take `COC(=O)C/C=C/C[C@]1(O)C(=O)N(C)c2ccccc21`: the z-score was -0.838.

`CN1C(=O)C2C=CC(C(O)c3cccn3C)N(Nc3ccc([N+](=O)[O-])cc3[N+](=O)[O-])C2C1=O` (configuration not stated): the z-score is 0.647.

The molecule `C=CCN1Cc2ccccc2[C@@H]2OC(c3ccc(OCCCO)cc3)=N[C@]2(CC=C)C1=O` displayed a z-score of -1.09.

The molecule `CCCC=C(CCC)[C@@H](NP(=O)(c1ccccc1)c1ccccc1)c1ccc(-c2ccccc2)cc1` returned a z-score of -0.343.

Molecule `C=C(COC)C(=O)CC[C@@H](OC(C)=O)c1cccc(OCCO)c1` had a z-score of 0.0392.

In turn, `CCOC(=O)C1=CC[C@@H](c2ccccc2F)N(S(=O)(=O)c2ccc(C)cc2)[C@H]1c1ccccc1` returned a z-score of -0.0368.

As to `O=C1O[C@H](c2ccccc2)[C@H](c2ccccc2)N2[C@H]1[C@@H](C(=O)O)[C@]1(C(=O)Nc3ccc(C#CCCO)cc31)[C@H]2c1ccccc1OCCO`, the z-score is -0.616.

`COc1cc2c(cc1O)C(C1CC1)N(C)CC2` (configuration not stated) returned a z-score of 0.0965.

`COC(=O)[C@@]1(Cc2ccc(OC)cc2)[C@H]2c3cc(C(=O)N4CCCC4)n(CCO)c3C[C@H]2CN1C(=O)c1ccccc1` gave a z-score of 0.506.

For the molecule `[N-]=[N+]=Nc1ccccc1C[C@]1(C(=O)N2CCOCC2)COC(c2ccc(OCCCO)cc2)=N1`, the z-score was -0.571.

With `O=C1C2C=CC(C(O)c3ccco3)N(Nc3ccccc3F)C2C(=O)N1c1ccccc1` (configuration not stated), the z-score was -0.201.

Molecule `CCCCCN1CC=CC23O[C@@H]4/C=C\CCCOC(=O)C4[C@H]2C(=O)N(C(C)CO)[C@@H]3C1=O` (some centres not stated) gave a z-score of 1.08.

`COC(=O)c1c(CC[C@@H](CO)NC(=O)N2CCC[C@H]2Cn2cc(C3(O)CCCCC3)nn2)oc(C(C)=O)c1C(=O)OC` registered a z-score of -0.667.

`CCCCNC(=O)c1ccc(C#CC(C)(C)C)c(OC(C)=O)c1` returned a z-score of -0.284.

For the molecule `COc1ccccc1CN1C(=O)c2ccccc2[C@](Cc2ccccc2I)(C(=O)O)[C@@H]1c1ccc(CO)cc1`, the z-score is -0.151.
